PubChem BioAssay (EPA / NIEHS)
Results filed as inconclusive are left out. Active and inactive are the calls of the source. How the source made its calls, unless noted: active means hit-call score of the fitted dose curve at least 0.9, where 1 is the maximum; inconclusive means response in the unintended direction; inactive means score below 0.9.

Key:
[1] = CCTE_Shafer_MEA_acute_spike_number: CCTE's Neural Acute Assay for Total Number of Spikes, Shafer Lab (AID 2284008; active means hit-call score of the fitted dose curve at least 0.9, where 1 is the maximum; inactive means score below 0.9)
How it was run: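 Rat cortical cultures, DIV 13/15, 37 C. 40 min baseline rec, cpd 0.03-40 uM, 40 min post-dose rec. Band-pass 300-5000 Hz, spike threshold 8x rms; % change in spike count per well, DMSO neg ctrl, loss-of-signal fit.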

[2] = CCTE_Shafer_MEA_acute_firing_rate_mean: CCTE's Neural Acute Assay for Mean Firing Rate, Shafer Lab (AID 2284009; active means hit-call score of the fitted dose curve at least 0.9, where 1 is the maximum; inactive means score below 0.9;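 further: analyzed for loss of signal so actives lower firing rate relative to DMSO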)
How it was run: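 Rat cortical neuron cultures matured to DIV 13 or 15, equilibrated 20 min at 37 C, then recorded 40 min for baseline. Compound (0.03-40 uM) added and a further 40 min recorded; percent change in mean firing rate calculated per well.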

[3] = molecular target: Thyroid hormone receptor alpha (Rattus norvegicus) + Thyroid hormone receptor beta (Rattus norvegicus) (UniProt P18113+P63059); experiment: TOX21_TR_LUC_GH3_Antagonist_Followup: Tox21 GH3 Thyroid Hormone Receptor Antagonism Luciferase Follow-Up Assay (AID 2283942)
How it was run: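 Luminescence read-out (ONE-Glo, 30 min at room temperature) in GH3 reporter cells challenged with 1.0 nM T3 final. Compounds ran at 92 uM to 5nM over 15 concentrations for 24 h; DMSO served as negative control and baseline.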

[4] = molecular target: THRB (gene 7068) (UniProt P10828); experiment: TOX21_TRB_BLA_Antagonist_Followup_ratio: Tox21 Thyroid Hormone Receptor beta Antagonism Beta-lactamase (BLA) Follow-Up Assay, Ratio (AID 2283958)
How it was run: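 Beta-lactamase reporter ratio (460/530 nm, CCF4-AM substrate, 2 h room temperature) was read in TRb-bla HEK293T cells after 18 h compound treatment (11 concentrations, triplicate) at 37C in 2% charcoal-stripped FBS medium. Loss of signal fitted against DMSO.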

[5] = TOX21_TRB_BLA_Antagonist_Followup_viability: Viability Assessment in the Tox21 Thyroid Hormone Receptor beta Antagonism Beta-lactamase (BLA) Follow-Up Assay (AID 2283961)
How it was run: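 Viability read as CellTiter-Glo ATP luminescence (loss of signal = cytotoxicity) in the same plates as the TRβ-bla readout. TRβ-LBD/GAL4 UAS-bla HEK293T cells were exposed to compounds, 11 concentrations in triplicate, for 18 h at 37C/5% CO2.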

[6] = molecular target: THRB (gene 7068) (UniProt P10828); experiment: TOX21_TRB_COA_Antagonist_Followup_ratio: Tox21 Thyroid Hormone Receptor beta Antagonism through Coactivator Recruitment Follow-Up Assay, Ratio (AID 2283967)
How it was run: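 GST-TRb LBD 5.0 nM + 0.10% BSA, compound added; fluorescein-SRC-2 peptide 200 nM, Tb-anti-GST Ab 2 nM. TR-FRET, ex 340 / em 520:495 ratio. Norm: DMSO 0%, T3 100%.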

[7] = TOX21_TR_RXR_BLA_Antagonist_Followup_viability: Viability Assessment in the Tox21 Thyroid Hormone Receptor beta Retinoid X Receptor alpha (RXRa) Antagonism Beta-lactamase (BLA) Follow-Up Assay (AID 2283979)
How it was run: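 RXRa-bla HEK293T cells (2,500/well, phenol red-free DMEM, 2% charcoal-stripped FBS) were attached 5 h, then exposed to compounds at 11 concentrations in triplicate for 16 h at 37C. Viability measured by CellTiter-Glo ATP luminescence, bidirectional fitting versus DMSO.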

[8] = tested on: DIO1 (gene 1733); experiment: CCTE_GLTED_hDIO1: CCTE's human Deiodinase 1 (DIO1) Inhibition Assay, Great Lakes Toxicology and Ecology Division (GLTED) Lab (AID 2283987);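 further: isolated human DIO1 enzyme in a cell-free setup rather than cells; enzyme activity read as free iodide liberated from substrate via Sandell-Kolthoff colorimetry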
How it was run: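 Steps: human DIO1 enzyme plus test chemical, 3 h incubation; free iodide then quantified in a second Sandell-Kolthoff step by absorbance. DMSO served as negative control and baseline.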

[9] = molecular target: Nucleoli Translocation, AR (gene 367) (UniProt P10275); experiment: UPITT_HCI_U2OS_AR_TIF2_Nucleoli_Antagonist: University of Pittsburgh U2OS Androgen Receptor-Transcriptional Intermediary Factor 2 (AR-TIF2) Antagonism High Content Imaging Assay for Nucleoli Translocation (AID 2283997)
How it was run: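 Compounds are added at 20 uM final concentration in 0.2% DMSO to U2OS cells carrying AR-RFP and TIF2-GFP fusions. Nucleolar AR-RFP fluorescence is then quantified by automated imaging. Antagonism is fitted positively against DHT baseline.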

[10] = molecular target: Ratio of Nucleoli Translocation and Cytoplasm, AR (gene 367) (UniProt P10275); experiment: UPITT_HCI_U2OS_AR_TIF2_Nucleoli_Cytoplasm_Ratio_Antagonist: University of Pittsburgh U2OS Androgen Receptor-Transcriptional Intermediary Factor 2 (AR-TIF2) Antagonism High Content Imaging Assay for Ratio of Nucleoli Translocation and Cytoplasm (AID 2283999);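 further: antagonists lower the DHT-driven ratio of nucleolar to cytoplasmic red signal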
How it was run: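 High-content imaging of red fluorescence ratio, nucleoli versus cytoplasm, in U2OS expressing AR-RFP and TIF2-GFP, fitted relative to DHT. Compounds tested once at 20 uM final, then 0.195 to 50 uM final in serial dilution.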

[11] = molecular target: Ratio of Nucleoli Translocation and Cytoplasm, AR (gene 367) (UniProt P10275); experiment: UPITT_HCI_U2OS_AR_TIF2_Nucleoli_Cytoplasm_Ratio_Agonist: University of Pittsburgh U2OS Androgen Receptor-Transcriptional Intermediary Factor 2 (AR-TIF2) Agonism High Content Imaging Assay for Ratio of Nucleoli Translocation and Cytoplasm (AID 2284000);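 further: hits raise the red nucleolar to cytoplasm ratio above vehicle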
How it was run: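 Human osteosarcoma U2OS line, AR-RFP plus TIF2-GFP; compounds 0.195–50 uM final, 0.5% DMSO. Readout: nucleolar/cytoplasmic RFP ratio by HCI, positive direction vs DMSO baseline.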

[12] = molecular target: THRA (gene 7067) (UniProt P10827); experiment: TOX21_TRA_COA_Antagonist_Followup_ratio: Tox21 Thyroid Hormone Receptor alpha Antagonism through Coactivator Recruitment Follow-Up Assay, Ratio (AID 2283953)
How it was run: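 GST-TRα LBD 2.5 nM, BSA 0.10%, + cpd; then FITC-SRC-2 peptide 200 nM + Tb-anti-GST Ab 2 nM. TR-FRET ratio 520/495 nm. Norm: DMSO = 0%, T3 = 100%.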

[13] = molecular target: Retinoic acid receptor RXR-alpha (Homo sapiens) (UniProt P19793); experiment: TOX21_TR_RXR_BLA_Antagonist_Followup_ratio: Tox21 Thyroid Hormone Receptor beta Retinoid X Receptor alpha (RXRa) Antagonism Beta-lactamase (BLA) Follow-Up Assay, Ratio (AID 2283972)
How it was run: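 Beta-lactamase reporter readout as cleaved/uncleaved substrate ratio (460:530 nm) after 2 h substrate loading at room temperature. GAL4-RXRa bla HEK293T cells were exposed 16 h at 37C to 11-point compound series; loss of signal scored against DMSO baseline.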

[14] = CCTE_Harrill_HTTr_Viability_MCF7: CCTE's 6-hour Cell Viability Assessment for the High-Throughput Transcriptomics (HTTr) Platform, in MCF-7 cells cultured in DMEM + 10% fetal bovine serum, Harrill Lab (AID 2284010; active means hit-call score of the fitted dose curve at least 0.9, where 1 is the maximum; inactive means score below 0.9)
How it was run: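 Propidium iodide exclusion, imaged by high-content analysis, gauged viability after a six-hour exposure across eight concentrations. Cells were MCF-7 grown in DMEM with 10% fetal bovine serum; fits run in both directions against DMSO.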

[15] = molecular target: Nucleoli Translocation, AR (gene 367) (UniProt P10275); experiment: UPITT_HCI_U2OS_AR_TIF2_Nucleoli_Agonist: University of Pittsburgh U2OS Androgen Receptor-Transcriptional Intermediary Factor 2 (AR-TIF2) Agonism High Content Imaging Assay for Nucleoli Translocation (AID 2283998)
How it was run: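 RFP-AR / GFP-TIF2 cells; cpds diluted in serum-free medium; single-point screen 20 uM final (0.2% DMSO), actives confirmed in triplicate; conc-response 0.195–50 uM final (0.5% DMSO). Readout: nucleolar red fluorescence, positive direction vs DMSO.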

Sequence of Ratio of Nucleoli Translocation and Cytoplasm, AR (gene 367) (P10275 whole entry, looked up): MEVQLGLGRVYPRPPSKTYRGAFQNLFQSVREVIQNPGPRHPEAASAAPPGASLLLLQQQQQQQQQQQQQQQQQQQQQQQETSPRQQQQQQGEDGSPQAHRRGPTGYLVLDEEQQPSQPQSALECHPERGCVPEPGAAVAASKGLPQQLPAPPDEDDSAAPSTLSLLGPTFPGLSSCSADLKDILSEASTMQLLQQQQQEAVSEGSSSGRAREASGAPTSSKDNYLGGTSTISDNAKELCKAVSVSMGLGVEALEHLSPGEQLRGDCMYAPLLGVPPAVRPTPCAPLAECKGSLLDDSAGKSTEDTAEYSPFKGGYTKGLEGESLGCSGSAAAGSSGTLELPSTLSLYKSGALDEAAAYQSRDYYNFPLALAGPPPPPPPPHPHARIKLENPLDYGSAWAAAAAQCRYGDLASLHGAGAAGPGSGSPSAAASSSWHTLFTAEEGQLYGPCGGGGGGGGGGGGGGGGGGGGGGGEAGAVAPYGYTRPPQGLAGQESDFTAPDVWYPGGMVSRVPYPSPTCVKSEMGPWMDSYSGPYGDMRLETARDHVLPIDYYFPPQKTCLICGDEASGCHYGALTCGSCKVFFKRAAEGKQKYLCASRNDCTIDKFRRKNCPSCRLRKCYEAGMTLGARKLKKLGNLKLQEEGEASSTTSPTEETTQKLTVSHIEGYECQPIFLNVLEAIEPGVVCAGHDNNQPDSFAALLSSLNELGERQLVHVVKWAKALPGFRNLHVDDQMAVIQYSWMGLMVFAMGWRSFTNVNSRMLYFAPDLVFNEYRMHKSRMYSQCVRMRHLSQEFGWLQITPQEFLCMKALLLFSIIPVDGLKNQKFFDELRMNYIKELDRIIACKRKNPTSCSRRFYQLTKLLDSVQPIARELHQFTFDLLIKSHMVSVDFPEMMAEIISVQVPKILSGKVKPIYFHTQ
Sequence of Nucleoli Translocation, AR (gene 367) (P10275 whole entry, looked up, the tested form may be a part): as the sequence (P10275 whole entry, looked up) above
Sequence of THRB (gene 7068) (P10828 whole entry, looked up, the tested form may be a part): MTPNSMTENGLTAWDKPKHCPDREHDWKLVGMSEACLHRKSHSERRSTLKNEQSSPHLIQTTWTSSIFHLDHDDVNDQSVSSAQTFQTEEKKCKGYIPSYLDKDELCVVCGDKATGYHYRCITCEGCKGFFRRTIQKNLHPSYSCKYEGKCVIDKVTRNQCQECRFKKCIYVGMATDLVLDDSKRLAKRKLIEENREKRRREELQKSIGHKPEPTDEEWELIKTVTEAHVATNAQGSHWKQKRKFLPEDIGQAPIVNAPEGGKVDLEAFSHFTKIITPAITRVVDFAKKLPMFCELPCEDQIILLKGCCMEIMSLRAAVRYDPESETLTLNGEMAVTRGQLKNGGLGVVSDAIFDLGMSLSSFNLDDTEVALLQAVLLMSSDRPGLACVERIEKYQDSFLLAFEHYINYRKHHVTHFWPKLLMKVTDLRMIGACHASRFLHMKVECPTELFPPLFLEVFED
Sequence of Retinoic acid receptor RXR-alpha (Homo sapiens) (P19793 whole entry, looked up, the tested form may be a part): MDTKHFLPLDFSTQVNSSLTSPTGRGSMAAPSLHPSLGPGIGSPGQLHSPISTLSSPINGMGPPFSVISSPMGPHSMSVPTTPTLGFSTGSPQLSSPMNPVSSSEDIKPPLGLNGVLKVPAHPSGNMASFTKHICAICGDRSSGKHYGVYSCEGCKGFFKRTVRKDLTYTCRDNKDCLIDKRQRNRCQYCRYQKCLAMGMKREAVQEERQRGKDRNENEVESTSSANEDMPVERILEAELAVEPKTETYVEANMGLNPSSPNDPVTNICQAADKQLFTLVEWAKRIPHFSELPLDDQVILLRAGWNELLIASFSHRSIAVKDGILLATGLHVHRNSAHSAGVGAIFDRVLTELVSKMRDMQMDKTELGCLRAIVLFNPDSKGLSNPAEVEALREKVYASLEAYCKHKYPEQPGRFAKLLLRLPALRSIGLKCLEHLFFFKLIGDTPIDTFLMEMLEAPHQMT
Sequence of THRA (gene 7067) (P10827 whole entry, looked up, the tested form may be a part): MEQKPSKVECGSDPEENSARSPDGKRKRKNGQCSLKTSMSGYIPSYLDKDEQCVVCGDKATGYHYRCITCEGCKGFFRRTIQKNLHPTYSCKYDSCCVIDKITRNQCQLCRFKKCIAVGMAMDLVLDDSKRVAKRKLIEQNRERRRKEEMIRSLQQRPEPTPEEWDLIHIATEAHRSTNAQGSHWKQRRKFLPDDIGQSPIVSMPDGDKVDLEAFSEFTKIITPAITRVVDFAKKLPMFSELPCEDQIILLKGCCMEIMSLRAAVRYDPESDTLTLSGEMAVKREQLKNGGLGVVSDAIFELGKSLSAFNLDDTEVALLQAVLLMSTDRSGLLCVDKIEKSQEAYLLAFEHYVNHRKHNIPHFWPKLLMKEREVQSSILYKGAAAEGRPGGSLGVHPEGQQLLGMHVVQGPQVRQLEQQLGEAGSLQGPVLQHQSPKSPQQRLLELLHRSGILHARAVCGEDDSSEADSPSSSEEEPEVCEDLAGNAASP

CCCCC(CC)COCC1CO1 (stereo not drawn)
outcome [1]: inactive | outcome [2]: inactive

N=c1ccn2c(n1)O[C@H]1[C@H](O)[C@@H](CO)O[C@H]12
outcome [3]: inactive | outcome [4]: inactive | outcome [5]: inactive | outcome [6]: inactive | outcome [7]: inactive

CCCCCCCC[N+](C)(CCCCCCCC)CCCCCCCC
AC50 [8]: 70.8 µM (active)

CC(C)c1ccc2cc(C(C)C)ccc2c1
outcome [9]: inactive | outcome [10]: inactive | outcome [11]: inactive

COCc1c(C(C)C)nc(C(C)C)c(/C=C/[C@@H](O)C[C@@H](O)CC(=O)O)c1-c1ccc(F)cc1
outcome [3]: inactive | outcome [12]: inactive | outcome [4]: inactive | outcome [5]: inactive | outcome [6]: inactive | outcome [7]: inactive

CC(C)c1ccc2c(C(C)C)cc(C(C)C)c(S(=O)(=O)O)c2c1
outcome [9]: inactive | outcome [11]: inactive

O=S(=O)(O)c1ccccc1C=Cc1ccc(-c2ccc(C=Cc3ccccc3S(=O)(=O)O)cc2)cc1
AC50 [8]: 100 µM (active)

COc1ccc(C(Cl)=C(c2ccc(OC)cc2)c2ccc(OC)cc2)cc1
outcome [3]: inactive | outcome [4]: inactive | outcome [5]: inactive | outcome [13]: inactive | outcome [7]: inactive | outcome [14]: inactive

CCCCC/C=C\CCC=O
outcome [9]: inactive | outcome [15]: inactive | outcome [11]: inactive

Cc1oncc1C(=O)Nc1ccc(C(F)(F)F)cc1
outcome [12]: inactive | outcome [4]: inactive | outcome [5]: inactive | outcome [6]: inactive | outcome [13]: inactive | outcome [7]: inactive | outcome [14]: inactive

Nc1ccc(N)c(Cl)c1
outcome [1]: inactive | outcome [2]: inactive

CC/C=C\C/C=C\C/C=C\CCCCCCCC(=O)O
AC50 [8]: 20.6 µM (active) | outcome [14]: inactive

CC(C)(Oc1ccc(C2CC2(Cl)Cl)cc1)C(=O)O (stereo not drawn)
outcome [9]: inactive | outcome [15]: inactive | outcome [10]: inactive | outcome [11]: inactive | outcome [14]: inactive

CCCCCCCCCCCCCOP(=O)(O)O
AC50 [8]: 91 µM (active)

O=c1cc(-c2ccccc2)oc2ccccc12
AC50 [9]: 21.9 µM (active) | outcome [15]: inactive | AC50 [10]: 10.5 µM (active) | outcome [14]: inactive

CCCCC/C=C\C/C=C\CCCCCCCC(=O)OC
AC50 [8]: 21 µM (active)

CCCCCCCC/C=C\CCCCCCCC(=O)O
AC50 [8]: 74 µM (active) | outcome [14]: inactive
